# Experimental data as given in ChEMBL document CHEMBL3988442, “University of Dundee, Small-Polar-MMV Screening Library” (2021).
# The campaign covered roughly 48,000 compounds. About 13,000 (27%) showed an effect of 50% or more. Some of the results follow.
# Tested on: Wolbachia pipientis
# Test: Anti-Wolbachia Cell-Based Screen
# Format: functional
# Design: scale not given: in the data most compounds retested in dose-response had high values
# Settings: 5 µM
row,Compound,Percent Effect [%]
1,O=C(c1c[nH]cn1)N1CCCn2c(nnc2Cn2cccc2)C1,4.942
2,CN(C)CCNC(=O)[C@H]1C[C@@H]2CN(C(=O)NC3CCCC3)C[C@H]1O2.O=C(O)C(F)(F)F,6.498
3,CC(C)n1cc(CN2CCCN(C(=O)c3ccoc3)CC2)cn1,-9.039
4,Cc1[nH]ccc1C(=O)N1CCCN1C(=O)OC(C)(C)C,-3.846
5,CC[C@@H](CO)NC(=O)c1coc(COc2ccc3sc(C)nc3c2)n1,-14.59
6,COc1ccnc(N2CCN(C(=O)CN3CCCC3=O)CC2)n1,-1.755
7,CCc1noc(C(C)N2CCN(Cc3cnc(C)cn3)CC2)n1 (centres undefined),14.64
8,CN(Cc1cc(-c2ccccc2)no1)Cc1nccn1C,8.065
9,CCN1Cc2cc(F)ccc2N(C(C)=O)CCC1=O,105.8
10,CN(C)C(=O)c1c[nH]nc1C1CCN(S(=O)(=O)c2cccc(Cl)c2)CC1,103
11,COCCCN1CC2(CCN(C(=O)Cc3csc(C)n3)CC2)CC1=O,-10.63
12,OCCn1cc(CN2CCN(CCOCC(F)(F)F)CC2)cn1,2.281
13,CCC(C)NC(=O)c1cc(S(=O)(=O)N(C)C)c(C)s1 (centres undefined),107
14,COc1ccc(C2CCN(C(=O)c3ncccc3OC(C)C)C2)cc1 (centres undefined),4.794
15,COCCNC(=O)C1CN(Cc2csc(C)n2)Cc2ccnn2C1.O=C(O)C(F)(F)F (centres undefined),0
16,COCCn1cnc(-c2nc(C(=O)N3CCOCC3)c3ccccn23)c1,-9.685
17,c1coc(CNc2nnc(Cc3ccsc3)o2)c1,-2.731
18,CN(Cc1cnn(C)c1)Cc1nc(CCc2ccccc2)no1,8.219
19,CCC1CN(C(=O)c2ccc(Cl)cc2O)CCN1C(C)C (centres undefined),-0.08814
20,Cc1ccc(-c2noc(CCC3CCN(C)CC3)n2)nn1,-9.501
21,Cc1ccccc1OCC(=O)NCC(c1ccc(N(C)C)cc1)N(C)C (centres undefined),129.5
22,c1ccc2c(c1)nc1n2[C@@H](CNCc2nccs2)COC1,3.551
23,COc1ccc2c(c1)nc1n2[C@@H](CNCc2ncccc2C)COC1,-5.483
24,COc1cccc(CNC(=O)c2cccnc2N)c1,120.4
25,CN(C)CC1(O)CCN(C(=O)Cc2ccc3c(c2)CCCC3)C1 (centres undefined),97.61
26,CCCC1(CO)CCCN(C(=O)CNC(C)=O)C1 (centres undefined),72.22

row,Compound,Percent Effect [%]
1,COc1cc(CNC(=O)Nc2nnc(C(C)C)s2)ccc1O,0.367
2,O=C(CSc1nnc[nH]1)NCc1cccs1,-6.872
3,CCc1nc(C2CCCN(C(=O)NC3CC3)C2)no1 (centres undefined),109.2
4,Cn1ccnc1-c1cccc(NC(=O)NCCN2CCOCC2)c1,1.066
5,O=C(NCC1CC1)[C@H]1CC[C@@H]2[C@@H](CCN2Cc2ccoc2)O1,3.009
6,O=C(Cc1cc2c(cc1Cl)OCCO2)N1CC[C@H](CO)[C@H](O)C1,7.536
7,CC(C)c1noc(C(C)N2CCN(Cc3nc4ccccc4[nH]3)CC2)n1 (centres undefined),-18.96
8,CC(C)COCCC(=O)NS(=O)(=O)c1ccc(Cl)s1,13.2
9,Cc1cccc(CSc2ncc(Br)c(C(=O)O)n2)c1,160.3
10,CCc1cccc(NS(=O)(=O)c2cc(C)c(C(=O)O)s2)c1,-4.966
11,O=C(CSc1ccncc1)N1C[C@H]2CC[C@@H]1CN(Cc1cccnc1)C2,5.846
12,O=C([C@@H]1COC[C@H]2CN(CC3CCCC3)C[C@H]21)N1CCOCC1,-6.22
13,Cc1c(Cl)cccc1NC(=O)N1CCC2(CC1)NC(=O)CC2C(=O)O (centres undefined),-2.177
14,CC1CCCCN1CCN(C)C(=O)c1cc(CN2CCC(O)CC2)on1 (centres undefined),0.4872
15,Cn1ccnc1CN1CCCN(C(=O)c2ccc(O)nc2)CC1,99.8
16,COc1cc2nc3n(c(=O)c2cc1OC)CCN(C(=O)C(C)(C)C)CC3,130.5
17,Cc1nnc(N2CCCC2)c(C(N)=O)c1C,-23.35
18,O=c1[nH]c(-c2ccncc2)ncc1-c1ccnc(N2CCOCC2)n1,98.38
19,CCN1CC(C(=O)NC(C)(C)C)CC1=O (centres undefined),-9.629
20,CN(CC(=O)N(C)C1CCCCC1)Cc1nc2ccccc2c(=O)[nH]1,-1.325
21,CCn1ccnc1CN1CCC(=O)N(CC2CC2)C(C(C)C)C1 (centres undefined),-13.21
22,Cc1nc(CN2CCN(c3ccc4nncn4n3)C(C)C2)oc1C (centres undefined),98.31
23,O=C(O)c1cc2c(c(S(=O)(=O)N(CCCO)c3ccccc3)c1)CCC2,-6.874
24,CCOc1ccc(-c2c(C#N)c(N)nc3c2COCC3)cn1,106.3
25,Cl.O=C(OCC1CCCN1)c1cccc(NC(=O)c2ccco2)c1 (centres undefined),-13.38
26,CC(C)Nc1nc2c(s1)C(=O)CN(C)C2,130.6

row,Compound,Percent Effect [%]
1,COc1cccn(CC(=O)N(C)CCCOc2c(C)cccc2C)c1=O,-81.04
2,COc1ccccc1C1(O)CCCN(C(=O)c2ccnn2C(C)C)C1 (centres undefined),100.6
3,Cc1ccc(-c2cc(C(=O)N(C)Cc3noc4c3CCCC4)[nH]n2)o1,119
4,Cc1cccc(N2CCC(N3CCCC4(CNC(=O)O4)C3)CC2)c1C (centres undefined),-4.7
5,COCc1noc(CN2CC(=O)N(C)c3ccccc3C2=O)n1,-11.96
6,CC(C)c1nc(N2CC[C@@H](N(C)CCc3ccccn3)[C@H](O)C2)no1,-7.34
7,Cc1ncsc1CCC(=O)NC1CCN(Cc2cccs2)CC1,5.127
8,Cc1oc(-c2cccc(F)c2)nc1CN1CCOCS1(=O)=O,-0.8413
9,Cn1cc(CN(C(=O)C2COc3ccccc3C2)C2CC2)cn1 (centres undefined),-27.95
10,O=C(c1cscn1)N1CC[C@H]2C[C@H](c3nnc(C4CC4)o3)O[C@@H]2C1,101.5
11,CC(C)c1cc(C(=O)NCC2CCCN(C(C)C)C2)n(C)n1.Cl (centres undefined),153.6
12,NC1CCc2c(ccc(=O)n2Cc2ccncc2)C1 (centres undefined),-38.16
13,Cc1[nH]nc2ncc(C(=O)N3CCN(CC(C)(C)O)CC3)cc12,-29.67
14,CCN1CCN(C(=O)c2nc(C)n(-c3ccccc3Cl)n2)CC1,7.919
15,O=C(O)C(F)(F)F.O=C1CO[C@@H]2CN(C3CCOCC3)C[C@H]2N1Cc1cccc(F)c1,2.353
16,CN1CCOC(CNC(=O)CCCOc2ccccc2F)C1 (centres undefined),-10.92
17,CC(C)(C)OC(=O)NC(C)(C)c1noc(Cn2ccnc2)n1,11.22
18,CC(C)c1ncc2c(n1)CN(c1ncnc3[nH]ccc13)CC2,96.63
19,C[S+]([O-])CCNC(=O)Nc1cc(F)ccc1-n1cccn1 (centres undefined),-7.044
20,COc1c(C2CCCN2C(=O)c2ccc3c(c2)OCO3)c(C)nn1C (centres undefined),110.4
21,Nc1cnc(-c2ccc(F)cc2Cl)cn1,2.9
22,COc1ccc(OC)c(C(=O)N(C)Cc2ncc(C)c(OC)c2C)c1,-4.561
23,Cc1nnsc1CN1C[C@@H]2CC[C@H](C1)N(Cc1c(C)noc1C)C2=O,10.64
24,CN1CCN(C2CCN(C(=O)CCC3CCCC3)CC2)CC1.O=C(O)C(=O)O,6.776
25,COc1cccc(CN2CC(O)CN(C(=O)C3CC3)CC2=O)c1OC (centres undefined),103.4
26,Cc1ccc(C2(O)CCN(C(=O)CCn3c(C)cccc3=O)CC2)nc1,106.7

row,Compound,Percent Effect [%]
1,CN(C)c1cc(C(=O)Nc2ccccc2C(=O)NC(C)(C)C)ccn1,0.03536
2,N#Cc1cccc(NC2CC(=O)N(Cc3cccc(F)c3)C2)n1 (centres undefined),7.096
3,c1ccc(COCC2CNCc3nccn3C2)nc1 (centres undefined),-7.438
4,CN1CC[C@]2(CN(CC3CCOCC3)C[C@H]2c2ccccc2)C1=O.O=C(O)C(F)(F)F,123.3
5,COc1ccc2c(c1)C(NCCc1ccccn1)CCCO2 (centres undefined),1.37
6,O=C(COc1ccccc1F)NCCC(O)c1ccco1 (centres undefined),-8.311
7,COc1cccc(CN(C)Cc2ccc(C#N)cc2)c1OC,-1.171
8,CN(C)CC1(O)CCN(C(=O)c2ccc(-n3cnnc3)cc2Cl)C1 (centres undefined),-7.306
9,O=C(NCCCN1CCCC1=O)Nc1ccc(Br)cc1Cl,29.75
10,CC(=O)NCCN1CCC(c2cccs2)CC1,-11.86
11,Cc1ccc(-n2nc(C)c3c(C)cc(OCC(=O)NC(C)C)nc32)cc1,109.8
12,Cn1c(C2CCCN2C(=O)CN2CSCC2=O)nc2ccccc21 (centres undefined),-5.788
13,CN1[C@H](Cn2cncn2)C[C@@H]2CN(Cc3cccc(C#N)c3)CC[C@@H]21.O=C(O)C(F)(F)F.O=C(O)C(F)(F)F,3.665
14,O=C(c1cnccn1)N1CCN(Cc2ccncc2)c2ncccc2C1,-4.343
15,Cc1nc(CN2CCc3cncnc3C2)oc1C,-4.156
16,CCN(CC)C(=O)[C@@H]1C[C@H](NC(=O)c2ccn(C(C)(C)C)c2)CN1C,-2.667
17,NC(=O)CCN(CC(=O)NCc1ccccn1)c1ccc(F)cc1,119
18,CCN1CCC(c2nc3ccc(NC4CCC4)cn3n2)CC1.O=C(O)C(F)(F)F,79.67
19,CCN(CC)Cc1nc2c(o1)CN(C(=O)c1ccc3ncccc3c1)C2,-8.46
20,N#Cc1ccc2c(c1)CN(C(=O)c1nc[nH]n1)C2c1cnco1 (centres undefined),-15.48
21,CCc1cc(C)nc(N2CCN(C(C)c3nc(C)no3)CC2)n1 (centres undefined),7.355
22,CCN(CC)CCCC(C)NC(=O)c1ccccc1-n1cccn1 (centres undefined),7.306
23,Cc1cnn(C2CCCN(C(=O)c3ccc(-n4ccnc4)cc3)C2)c1 (centres undefined),97.92
24,CCCc1noc(CS(=O)(=O)CC(=O)NC(C)CCC)n1 (centres undefined),14.1
25,O=C(NCC(Cc1cccc(F)c1)n1cccc1)C1CC1 (centres undefined),6.756
26,O=C(NCC1CC1)C1=NOC2(CCN(Cc3ccc4c(c3)OCO4)C2)C1 (centres undefined),-22.77
